Measured values reported in PubChem BioAssay (Tox21).
Records with an inconclusive call do not appear. Calls of active or inactive are those of the source. Unless noted, calls come from the whole dose curve; as a rule, active = well fitted curve in the direction sought with a large enough effect in the repeat runs; inconclusive = weak or mixed curves; inactive = no such curve, though single readings can be large; an effect the other way counts as inactive or inconclusive.

Assays:
[1] = qHTS assay to identify small molecule HDAC inhibitors (AID 1259364); note: top concentration of the series differs between compounds; nearly all actives have a fitted effect of over 45% in size
Outline: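 Luminescence read after 30 min room-temperature HDAC-Glo incubation measures cellular class I/II HDAC activity. Compounds were applied for 2 hr at 37 C to HCT-116 wild-type cells seeded the day before.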

[2] = qHTS assay to identify small molecule HDAC inhibitors - cell viability counter screen (AID 1259365); note: series mostly up to about 92 µM; nearly all actives have a fitted effect of over 50% in size
Outline: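 Following a 2hr exposure of overnight-plated wild-type HCT-116 cells to DMSO-delivered compounds, CellTiter-Glo was added and luminescence recorded after 30min at room temperature.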

[3] = qHTS assay to identify small molecule agonists of the sonic hedgehog signaling (Shh) pathway - cell viability counter screen (AID 1259366); note: nearly all actives have a fitted effect of over 50% in size
Outline: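 After a 4hr attachment at 37C, NIH/3T3 cells bearing an integrated Gli1-driven luciferase reporter were dosed with compounds. Treatment lasted 24hr, with the final hour including CellTiter-Fluor for a fluorescence viability measurement.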

[4] = qHTS assay to identify small molecule antagonists of the sonic hedgehog signaling (Shh) pathway - cell viability counter screen (AID 1259367); note: nearly all actives have a fitted effect of over 55% in size
Outline: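 Tox21 library chemicals were tested on a Gli1-Luc NIH/3T3 clone (2,000 cells/well) stimulated by conditioned medium; viability was quantified as fluorescence from CellTiter-Fluor reagent added at 23 hr.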

[5] = qHTS assay to identify small molecule agonists of the sonic hedgehog signaling (Shh) pathway (AID 1259368; calls by dose curve;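 note: NIH/3T3-derived 3T3Gli1-Luc cells carrying a stable Gli1-driven firefly luciferase reporter; series mostly up to about 92 µM; nearly all actives have a fitted effect of over 15% in size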)
Outline: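 Luminescence was read after 30 min at room temperature with luciferase reagent. Before that, 3T3Gli1-Luc cells (NIH/3T3 clone, stable Gli1-Luc reporter; 2,000/well) were exposed to compounds for 24 hr at 37C, 5% CO2, compounds being added 4 hr post-plating.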

[6] = qHTS assay to identify small molecule antagonists of the sonic hedgehog signaling (Shh) pathway (AID 1259369; calls by dose curve; note: nearly all actives have a fitted effect of over 45% in size)
Outline: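 Antagonist mode: compound added to 3T3 Gli1-Luc cells followed by conditioned-medium stimulation, 24 h at 37 C, 5% CO2. Inhibition taken as loss of Gli1-driven luciferase luminescence.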

[7] = molecular target: Estrogen receptor beta (Homo sapiens) (UniProt Q92731); assay: qHTS assay to identify small molecule antagonists of the estrogen receptor beta (ER-beta) signaling pathway (AID 1259378; active = well fitted inhibition curve with a large enough effect in the signal ratio in the repeat runs, not every such curve was filed as active; the % refers to the signal ratio)
Outline: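 ER-beta-UAS-bla HEK293T cells in 2% charcoal-stripped FBS medium treated with compound plus 1nM final 17-beta-estradiol for 16 hr at 37C. Beta-lactamase reporter read by FRET substrate fluorescence after 2 hours at room temperature.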

[8] = qHTS assay to identify small molecule agonists of the androgen receptor (AR) signaling pathway in the presence of an antagonist - cell viability counter screen (AID 1259379);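 note: MDA-kb2 human breast cancer cells carrying an MMTV luciferase reporter; series mostly up to about 92 µM; nearly all actives have a fitted effect of over 25% in size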
Outline: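 Cytotoxicity counter-screen run in the same wells as the nilutamide-challenged (3.0 µM final) AR agonist assay in MDA-kb2 cells. Compounds tested at 15 concentrations for 16 h, 37 °C without CO2; CellTiter-Fluor fluorescence read.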

[9] = qHTS assay to identify small molecule agonists of the estrogen receptor beta (ER-beta) signaling pathway - cell viability counter screen (AID 1259380); note: nearly all actives have a fitted effect of over 30% in size
Outline: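 Cell viability counter screen: CellTiter-Glo luminescence (30 min, room temperature) measured in the same wells as the beta-lactamase readout, after 16 hr compound exposure at 37C of ER-beta-bla HEK293T cells in 2% charcoal-stripped FBS medium.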

[10] = qHTS assay to identify small molecule antagonists of the estrogen receptor beta (ER-beta) signaling pathway - cell viability counter screen (AID 1259382); note: series mostly up to about 92 µM; nearly all actives have a fitted effect of over 55% in size
Outline: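 Cytotoxicity was measured in the same wells by CellTiter-Glo luminescence after 30 min at room temperature. Cells were ER-beta-bla HEK293T in charcoal-stripped serum, given compound together with 1 nM E2 and incubated 16 h at 37C.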

[11] = qHTS assay to identify small molecule agonists of the estrogen receptor alpha (ER-alpha) signaling pathway in the presence of an antagonist - cell viability counter screen (AID 1259386); note: series mostly up to about 92 µM; nearly all actives have a fitted effect of over 30% in size
Outline: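 Compounds tested at 15 concentrations for 22 h at 37C alongside 10.0nM (final) ICI-182,780 antagonist, in VM7Luc4E2 cells grown in phenol red-free, charcoal-stripped medium. Viability read by CellTiter-Fluor fluorescence after 1 h reagent incubation.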

[12] = molecular target: Progesterone receptor (Homo sapiens) (UniProt P06401); assay: qHTS assay to identify small molecule agonists of the progesterone receptor (PR) signaling pathway (AID 1346784; calls by dose curve; note: nearly all actives have a fitted effect of over 30% in size)
Outline: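 Using charcoal-stripped serum (2%) to limit endogenous steroids, PR-UAS-bla HEK 293T cells received compounds for 16 hr at 37C after 6 hr plating; beta-lactamase FRET fluorescence was recorded following 2 hr substrate loading at room temperature.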

[13] = molecular target: Progesterone receptor (Homo sapiens) (UniProt P06401); assay: qHTS assay to identify small molecule antagonists of the progesterone receptor (PR) signaling pathway (AID 1346795; active = well fitted inhibition curve with a large enough effect in the signal ratio in the repeat runs, not every such curve was filed as active; the % refers to the signal ratio)
Outline: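 Inhibition of R5020-induced (1 nM final) beta-lactamase reporter signal in PR-UAS-bla HEK293T cells was scored by FRET fluorescence after overnight (16 hr) compound treatment.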

[14] = qHTS assay to identify small molecule antagonists of the progesterone receptor (PR) signaling pathway - cell viability counter screen (AID 1346798); note: series mostly up to about 92 µM; nearly all actives have a fitted effect of over 50% in size
Outline: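 ATP content as viability readout: CellTiter-Glo luminescence, 30 min room temperature, in PR-UAS-bla HEK293T cells after 16 hr compound/R5020 treatment at 37C and 5% CO2.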

[15] = qHTS assay to identify small molecule agonists of the progesterone receptor (PR) signaling pathway - cell viability counter screen (AID 1346799; calls by dose curve; note: nearly all actives have a fitted effect of over 45% in size)
Outline: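 Cytotoxicity in PR-bla HEK293T cells: 16 h compound, 37C; CellTiter-Glo added post-FRET read; luminescence after 30 min RT.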

[16] = qHTS assay to identify small molecule agonists or antagonists of the thyroid stimulating hormone receptor (TSHR) signaling pathway - wild type cell line counter screen (AID 1259384; calls by dose curve)
Outline: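 Wild-type Hek293 cells, 800/well, 18 h at 37C, then compound with Ro20-1724 for 30 min RT. cAMP by HTRF (cAMP-d2/anti-cAMP cryptate), 1 h RT, fluorescence read. 15 concentrations, triplicates.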

[17] = molecular target: Thyrotropin receptor (Homo sapiens) (UniProt P16473); assay: qHTS assay to identify small molecule antagonists of the thyroid stimulating hormone receptor (TSHR) signaling pathway (AID 1259385; calls by dose curve; note: nearly all actives have a fitted effect of over 20% in size)
Outline: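 TSHR-HEK293 cells (800/well) plated 18 h, then compounds with Ro20-1724 and TSH at 1.5 ng/mL final, 30 min at room temperature. cAMP quantified by HTRF (cAMP-d2/anti-cAMP-cryptate, 1 h); 15 concentrations in triplicate.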

[18] = molecular target: Estrogen receptor (Homo sapiens) (UniProt P03372); assay: qHTS assay to identify small molecule agonists of the estrogen receptor alpha (ER-alpha) signaling pathway in the presence of an antagonist (AID 1259383; calls by dose curve; note: top concentration of the series differs between compounds; nearly all actives have a fitted effect of over 15% in size)
Outline: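 Agonist-mode confirmation run in the presence of 10.0nM (final) ICI-182,780 antagonist. The reporter was ERE-driven luciferase in VM7Luc4E2 cells, grown in charcoal-stripped serum. Cells were exposed to 15-concentration compound series for 22hr, then ONE-Glo luminescence was read.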

[19] = molecular target: Androgen receptor (Homo sapiens) (UniProt P10275); assay: qHTS assay to identify small molecule agonists of the androgen receptor (AR) signaling pathway in the presence of an antagonist (AID 1259381; calls by dose curve; note: nearly all actives have a fitted effect of over 15% in size)
Outline: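 Agonist-mode confirmation run against 3.0 uM final nilutamide: compounds titrated at 15 concentrations onto MDA-kb2 MMTV-luciferase reporter cells. Luminescence measured with ONE-Glo following 16 hr incubation, 37C, 0% CO2.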

Measured: Potency

Chain of Estrogen receptor (Homo sapiens) (P03372 whole entry, looked up): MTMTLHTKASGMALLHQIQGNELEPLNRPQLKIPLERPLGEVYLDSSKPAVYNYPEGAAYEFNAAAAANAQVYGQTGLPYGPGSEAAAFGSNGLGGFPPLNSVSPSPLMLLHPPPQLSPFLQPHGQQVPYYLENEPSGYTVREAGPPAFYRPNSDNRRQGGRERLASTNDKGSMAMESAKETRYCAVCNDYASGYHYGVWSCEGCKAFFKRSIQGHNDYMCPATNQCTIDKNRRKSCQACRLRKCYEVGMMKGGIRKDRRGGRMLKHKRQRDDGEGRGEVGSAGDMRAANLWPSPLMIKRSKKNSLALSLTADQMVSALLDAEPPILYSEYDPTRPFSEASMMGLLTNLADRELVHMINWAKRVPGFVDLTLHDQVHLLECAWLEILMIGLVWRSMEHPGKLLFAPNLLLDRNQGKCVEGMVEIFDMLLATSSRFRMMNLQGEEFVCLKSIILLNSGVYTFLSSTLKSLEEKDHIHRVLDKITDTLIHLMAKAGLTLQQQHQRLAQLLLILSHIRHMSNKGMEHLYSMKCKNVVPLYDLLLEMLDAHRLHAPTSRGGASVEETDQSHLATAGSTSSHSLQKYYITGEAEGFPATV
Chain of Thyrotropin receptor (Homo sapiens) (P16473 whole entry, looked up): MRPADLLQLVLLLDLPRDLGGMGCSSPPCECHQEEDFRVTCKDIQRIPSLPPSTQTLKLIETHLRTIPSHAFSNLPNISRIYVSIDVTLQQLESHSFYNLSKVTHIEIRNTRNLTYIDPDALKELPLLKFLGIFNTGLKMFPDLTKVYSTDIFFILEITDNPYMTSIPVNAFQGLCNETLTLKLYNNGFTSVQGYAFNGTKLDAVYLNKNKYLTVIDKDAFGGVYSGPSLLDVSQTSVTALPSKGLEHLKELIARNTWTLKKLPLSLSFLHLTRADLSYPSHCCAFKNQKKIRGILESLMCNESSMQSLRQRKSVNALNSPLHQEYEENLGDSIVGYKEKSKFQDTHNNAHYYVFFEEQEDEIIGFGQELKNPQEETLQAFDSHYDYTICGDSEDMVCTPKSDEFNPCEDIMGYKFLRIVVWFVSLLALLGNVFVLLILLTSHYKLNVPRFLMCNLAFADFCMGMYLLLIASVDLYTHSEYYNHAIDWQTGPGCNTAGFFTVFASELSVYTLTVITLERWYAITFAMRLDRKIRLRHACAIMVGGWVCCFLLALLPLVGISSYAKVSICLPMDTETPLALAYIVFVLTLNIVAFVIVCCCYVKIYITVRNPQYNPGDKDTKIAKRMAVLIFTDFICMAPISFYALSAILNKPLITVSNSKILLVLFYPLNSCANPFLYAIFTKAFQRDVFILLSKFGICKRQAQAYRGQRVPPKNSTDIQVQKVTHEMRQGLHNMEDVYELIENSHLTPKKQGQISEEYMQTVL
Chain of Estrogen receptor beta (Homo sapiens) (Q92731 whole entry, looked up): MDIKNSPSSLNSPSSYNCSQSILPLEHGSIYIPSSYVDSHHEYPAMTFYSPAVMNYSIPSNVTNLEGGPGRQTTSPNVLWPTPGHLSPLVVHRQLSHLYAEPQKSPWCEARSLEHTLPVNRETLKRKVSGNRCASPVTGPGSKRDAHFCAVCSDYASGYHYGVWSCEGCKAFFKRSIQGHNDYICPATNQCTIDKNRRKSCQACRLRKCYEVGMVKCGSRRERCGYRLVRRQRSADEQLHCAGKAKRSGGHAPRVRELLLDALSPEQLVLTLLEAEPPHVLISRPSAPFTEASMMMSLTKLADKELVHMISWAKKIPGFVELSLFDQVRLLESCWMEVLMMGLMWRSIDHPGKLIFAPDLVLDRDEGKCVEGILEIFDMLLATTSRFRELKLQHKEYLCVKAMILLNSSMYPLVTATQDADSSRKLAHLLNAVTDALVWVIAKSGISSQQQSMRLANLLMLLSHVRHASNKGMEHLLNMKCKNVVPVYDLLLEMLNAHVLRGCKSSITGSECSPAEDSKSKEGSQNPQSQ
Chain of Progesterone receptor (Homo sapiens) (P06401 whole entry, looked up): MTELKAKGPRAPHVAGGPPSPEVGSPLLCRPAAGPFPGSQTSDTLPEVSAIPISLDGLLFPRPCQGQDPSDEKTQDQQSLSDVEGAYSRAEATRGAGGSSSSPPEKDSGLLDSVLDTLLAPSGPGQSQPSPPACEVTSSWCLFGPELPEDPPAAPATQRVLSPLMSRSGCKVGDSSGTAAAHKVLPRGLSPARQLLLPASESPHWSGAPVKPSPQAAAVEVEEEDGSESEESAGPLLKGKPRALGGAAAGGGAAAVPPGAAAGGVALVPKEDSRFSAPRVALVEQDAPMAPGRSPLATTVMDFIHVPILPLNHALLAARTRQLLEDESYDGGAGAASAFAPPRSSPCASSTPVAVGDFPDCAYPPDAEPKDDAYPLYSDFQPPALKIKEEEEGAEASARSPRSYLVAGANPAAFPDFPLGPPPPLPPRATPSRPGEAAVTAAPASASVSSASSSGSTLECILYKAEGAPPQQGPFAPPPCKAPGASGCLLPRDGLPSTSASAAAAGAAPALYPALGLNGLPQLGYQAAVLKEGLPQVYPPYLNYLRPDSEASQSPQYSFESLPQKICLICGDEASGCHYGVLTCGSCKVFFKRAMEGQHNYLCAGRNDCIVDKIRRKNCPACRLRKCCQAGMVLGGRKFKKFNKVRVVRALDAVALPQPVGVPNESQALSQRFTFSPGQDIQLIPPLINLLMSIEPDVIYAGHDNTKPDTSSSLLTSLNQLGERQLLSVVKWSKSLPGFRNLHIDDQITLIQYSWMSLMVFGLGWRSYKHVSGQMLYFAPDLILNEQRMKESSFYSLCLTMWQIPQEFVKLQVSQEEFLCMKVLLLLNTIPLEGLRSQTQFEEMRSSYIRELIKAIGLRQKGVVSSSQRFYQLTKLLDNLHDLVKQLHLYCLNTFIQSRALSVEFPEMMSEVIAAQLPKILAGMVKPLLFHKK
Chain of Androgen receptor (Homo sapiens) (P10275 whole entry, looked up): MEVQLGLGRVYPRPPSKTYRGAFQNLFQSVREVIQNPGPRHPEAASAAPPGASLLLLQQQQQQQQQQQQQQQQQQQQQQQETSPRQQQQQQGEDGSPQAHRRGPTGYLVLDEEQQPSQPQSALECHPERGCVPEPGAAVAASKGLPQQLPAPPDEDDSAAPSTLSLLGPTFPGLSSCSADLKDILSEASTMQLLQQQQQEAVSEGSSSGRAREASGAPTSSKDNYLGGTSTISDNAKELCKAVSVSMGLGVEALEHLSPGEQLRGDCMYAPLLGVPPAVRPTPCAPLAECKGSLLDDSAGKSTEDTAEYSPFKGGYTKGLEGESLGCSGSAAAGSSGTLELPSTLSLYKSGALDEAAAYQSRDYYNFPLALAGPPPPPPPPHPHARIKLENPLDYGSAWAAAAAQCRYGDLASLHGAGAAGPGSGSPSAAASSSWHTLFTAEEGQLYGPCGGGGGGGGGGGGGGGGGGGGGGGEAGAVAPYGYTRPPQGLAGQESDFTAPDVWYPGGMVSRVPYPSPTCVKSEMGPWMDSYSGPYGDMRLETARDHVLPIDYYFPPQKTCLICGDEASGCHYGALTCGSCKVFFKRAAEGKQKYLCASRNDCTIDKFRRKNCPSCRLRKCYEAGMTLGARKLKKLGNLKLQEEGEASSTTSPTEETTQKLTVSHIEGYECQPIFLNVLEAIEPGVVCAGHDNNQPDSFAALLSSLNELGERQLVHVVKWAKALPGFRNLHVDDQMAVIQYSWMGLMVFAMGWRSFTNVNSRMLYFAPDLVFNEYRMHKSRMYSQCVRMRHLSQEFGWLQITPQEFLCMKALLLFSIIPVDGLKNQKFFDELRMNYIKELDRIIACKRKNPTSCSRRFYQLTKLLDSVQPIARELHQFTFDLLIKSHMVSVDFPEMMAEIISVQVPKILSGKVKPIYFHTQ

O=Cc1ccccc1Cl
not listed: [16] | [17] | [18] | [19]
inactive: all other assays above

CC(C)(CO)C(O)C(=O)NCCCO (stereo not drawn)
not listed: [18] | [19]
inactive: all other assays above

C/C(=C1\CCOC(=O)S1)N(C=O)Cc1cnc(C)nc1N
not listed: [16] | [17] | [18] | [19]
inactive: all other assays above

N#CCC(=O)NN
not listed: [7] | [19]
inactive: all other assays above

CC(=O)O[Si](C)(OC(C)=O)OC(C)=O
not listed: [14] | [17] | [18] | [19]
inactive: all other assays above

O=C=NCC1CCCC(CN=C=O)C1 (stereo not drawn)
not listed: [7] | [12] | [13] | [19]
inactive: all other assays above

CCCCOC(=O)[C@H](C)O
not listed: [7] | [14] | [19]
inactive: all other assays above

CCC/C=C(\C=O)CC
not listed: [14] | [16] | [17] | [19]
inactive: all other assays above

OC[C@H]1O[C@@H](O[C@@H]2[C@@H](CO)O[C@](O)(CO)[C@H]2O)[C@H](O)[C@@H](O)[C@H]1O
not listed: [7]
inactive: all other assays above
